M1 antag = blocks the rat M1 muscarinic receptor response to acetylcholine | B-score at 10 µM | 3.4% of 64,000 active | CHO-M1 cells, Fluo-4 calcium, ACh EC80 antagonist mode; active compounds read low;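 active = calcium fluorescence response, raw or row-and-column corrected B-score, differing from the plate sample mean either way at a set confidence level, mostly lower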
Target sequence (P08482 whole entry, looked up): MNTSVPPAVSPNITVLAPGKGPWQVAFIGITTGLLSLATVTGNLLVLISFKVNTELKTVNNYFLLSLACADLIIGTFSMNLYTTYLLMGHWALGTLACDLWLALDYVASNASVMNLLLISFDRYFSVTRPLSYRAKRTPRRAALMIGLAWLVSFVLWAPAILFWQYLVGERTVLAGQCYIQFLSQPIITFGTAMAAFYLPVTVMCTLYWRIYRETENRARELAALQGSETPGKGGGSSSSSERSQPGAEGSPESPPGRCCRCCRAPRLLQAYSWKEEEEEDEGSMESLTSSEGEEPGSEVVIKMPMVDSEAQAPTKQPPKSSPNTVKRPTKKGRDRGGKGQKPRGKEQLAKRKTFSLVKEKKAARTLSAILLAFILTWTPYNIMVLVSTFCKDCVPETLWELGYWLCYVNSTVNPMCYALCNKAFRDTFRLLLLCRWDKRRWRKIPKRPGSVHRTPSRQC
Htt clearance = compounds clearing mutant huntingtin protein; HeLa Exon1htt(103Q)mCFP, aggregate imaging; zero = plate's median compound well; inhibition, % at 1.5 µM; 0.42% of 47,000 active;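 active = inhibition of aggregate fluorescence above about 70%, also judged a hit by eye on the cell image, limit read from the data, passing the limit was not always enough; inconclusive = no rule stated for this call; inactive = not judged a hit on image review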;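 also: cells exposed to compound for three days before fixation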
M1 agonist = M1 muscarinic receptor agonism; 3% of 64,000 active; CHO-M1 cells, Fluo-4 calcium fluorescence, agonist mode; active compounds read high; AID 626; B-score at 10 µM;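 active = fluorescence rise, raw or as B-score row- and column-corrected plate score, outside the 99.7% band of its plate's samples, either direction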
D1 allo mod = D1 dopamine receptor (human) allosteric modulation | P21728 | HEK293 D1, CRE-luciferase, dopamine EC30 potentiation; actives deviate in either direction | B-score at 10 µM | 5.9% of 58,000 active | AID 641;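 active = luminescence count or its row- and column-corrected plate score outside the 99.7% band of the plate's sample wells, on either side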
M1 antag conf = M1 muscarinic receptor (rat) antagonism, confirmed; shares compounds with M1 antag; CHO-M1 cells, Fluo-4 calcium, ACh EC80 antagonism; active compounds read low; calcium response (max-min fluorescence) at 10 µM; 43% of 1,700 active;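 active = calcium response below the same-plate mean of wells given acetylcholine alone at its 80%-effect dose, minus 3 SD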;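 also: raw fluorescence intensity difference in arbitrary instrument units and not normalized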
mGluR4 antag = mGluR4 (human) activity, M1 antagonist secondary assay; shares compounds with M1 antag; CHO-mGluR4 calcium flux, Fluo-4 fluorescence, glutamate EC80; active compounds read low; fluorescence response (max-min) at 10 µM; 0.9% of 1,700 active;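 active = fluorescence response below the plate's average for near-maximal glutamate wells, less 3 SD of those wells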;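 also: raw unnormalized fluorescence span taken in the window right after glutamate addition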
The depositor's hits bear a star; u = inconclusive; x = not tested or not shown. Rows were chosen to be rich in hits. Some 9.1% of all compounds tested hit in one or more screens of this group.

SMILES	M1 antag	Htt clearance	M1 agonist	D1 allo mod	M1 antag conf	mGluR4 antag
CC(OCC(O)CN(C)CCOc1ccccc1)c1ccc(Cl)cc1 (configuration not stated)	-1.95*	33.3	0.205	-0.866	511*	203
COCCSc1nc2sc3c(c2c(=O)n1-c1ccccc1)CCN(C)C3	-2.96*	60.6	-0.839	x	519	231
CC(C)c1[nH]nc2c1C1(CCN(Cc3ccccc3)CC1)C(C#N)=C(N)O2	x	x	x	-1.36	x	x
CC(C)[C@H](NC(=O)NCCc1ccc(F)cc1)C(=O)O	-0.323	-90.4	-0.432	-0.361	x	x
CCCC(=O)c1ccc(N2CCN(C(=O)c3ccc(Br)cc3)CC2)c(F)c1	0.595	x	0.0378	-0.603	x	x
CCc1nc(N)c(C#N)c(-c2ccc(O)c(OC)c2)c1C	-0.803	6.1	0.253	x	x	x
Oc1ccc(CN2CCN(c3ccccc3)CC2)c2cccnc12	x	-15.8	x	x	x	x
CCC(C)N(CCNC(=O)CC1Oc2ccc(C)cc2NC1=O)C1CCCCC1 (configuration not stated)	-8.78*	14.7	-1.3	-0.139	20.7*	208
COC(=O)c1cc(OC)c(OC)cc1NC(=O)c1ccc(C)o1	x	-10.1	x	x	x	x
Cc1ccc(-n2ncc3c(NCC4CCCO4)ncnc32)c(C)c1 (configuration not stated)	-3.61*	18.3	0	-0.498	504	167
COCCn1c(-c2ccc(OC)cc2)cnc1SCC(=O)Nc1cccc2ccccc12	x	-37.9	x	x	x	x
CC(C)n1c(-c2ccco2)csc1=Nc1cccnc1	-3.28*	x	-0.225	0.163	471*	194
CCN1C(=O)c2ccccc2S(=O)c2ccc(C(=O)N3CCN(C(=O)c4ccco4)CC3)cc21 (configuration not stated)	-1.34*	x	-0.0255	x	485	220
CN1[C@@H]2CC(OC(=O)[C@H](CO)c3ccccc3)C[C@H]1[C@@H]1O[C@@H]12 (some centres not stated)	x	x	x	-0.273	x	247
FC(F)(F)c1cnc(Nc2ccc(N3CCOCC3)cc2)c(Cl)c1	0.207	x	-0.0646	-0.213	x	x
Cc1cccc(Cn2c(N3CCCCC3C)nc3c2c(=O)[nH]c(=O)n3C)c1 (configuration not stated)	-4.2*	x	0.385	x	90.3*	179
O=C(CSc1ncnc2sc3c(c12)CCCCC3)NCc1ccco1	0.108	x	0.137	4.31	x	x
Cc1csc(NC(=O)c2ccccc2C(=O)O)n1	-3.03*	-13.2	-0.175	-0.347	605	254
c1cncc(-c2nc(-c3ccc4c(c3)OCO4)cs2)c1	-0.402	x	0.0393	0.163	x	x
O=C(CCN1CCOCC1)Nc1cccc(Br)c1	-0.00106	x	0.0823	0.109	x	x
C=COCCNC(=O)Nc1ccc(Cl)cc1Cl	-0.00885	-18.4	-0.0765	0.0117	x	x
Cc1cc(-c2nc3ncccc3o2)ccc1NC(=O)CC(C)C	-1.02	-16.3	-0.509	-0.141	x	x
COc1cccc(-n2ccnc2SCC(=O)NCc2ccccc2)c1	-2.67*	-37.1	0.0928	1.45	528	191
CC(Cc1cccs1)NC(=O)Nc1ccccc1 (configuration not stated)	-3.18*	33.0	0.128	-0.0337	588	188
Cc1ccccc1Cn1c(=N)n(CC(=O)c2ccco2)c2ccccc21	-0.583	32.4	-0.421	-1.92	x	x
SMILES	M1 antag	Htt clearance	M1 agonist	D1 allo mod	M1 antag conf	mGluR4 antag
Cc1ccc(-c2noc(CCCC(=O)N3CCOCC3)n2)cc1	-0.462	x	-0.546	-0.0929	x	x
Cc1cccc(-n2ncc3c(N4CCN(c5nc(C)cc(C)n5)CC4)ncnc32)c1	0.226	x	0.205	-0.0273	x	x
CCCS(=O)(=O)N1CCCC(C(=O)NCCN2CCC(Cc3ccccc3)CC2)C1 (configuration not stated)	-2.37*	22.9	0.697	-0.196	524	214
COc1ccc(-c2nc(=S)[nH][nH]2)cc1	0.127	22.9	0.195	-0.0386	x	x
O=C(NCCCN1CCCC1)c1ccc(CS(=O)(=O)c2ccc(Br)cc2)o1	-1.21	x	0.841	-0.461	x	x
Cc1ccc(C)c(N(CC(=O)NC2CCCCC2)C(=O)CCC(=O)Nc2ccccn2)c1	-0.375	-38.1	-0.749	-0.181	x	x
O=C1C2C3C=CC([C@@H]2C(=O)N1C1CCCCC1)[C@H]1C(=O)N(C2CCCCC2)C(=O)C31 (some centres not stated)	x	3.1	x	x	x	x
COC(=O)c1cc2sccc2n1Cc1nc(-c2ccc(OC)cc2)oc1C	-2.63*	25.1	0.227	0.948	508	232
O=C(c1cccn2c(=O)c3ccc(Cl)cc3nc12)N1CCN(Cc2ccc3c(c2)OCO3)CC1	-1.11	x	3.58	1.25	x	x
CC(NC(=O)NCc1cccnc1)(C(F)(F)F)C(F)(F)F	-0.303	-19.0	-0.075	-0.353	x	x
O=C(NC1CCN(Cc2ccccc2)CC1)C1CCCN(c2nnc(-n3cccc3)s2)C1 (configuration not stated)	-3.34*	x	-0.648	-0.532	260*	194
Cc1ccc(-c2nc3ccccc3[nH]2)s1	0.215	-13.4	-0.57	-2.12	x	x
CNc1oc(-c2cccs2)nc1C#N	0.764	10.2	-0.971	x	x	x
Clc1ccccc1-c1nnc2sc(-c3ccncc3)nn12	0.677	-10.6	0.0217	4.1	x	x
C=CCc1ccccc1OCCCCN1CCCC1	-3.42*	x	0.197	-3.04*	367*	249
Cc1ccc(C2(C(F)(F)F)N=C3Sc4cc(C)ccc4N3C(=O)N2)cc1 (configuration not stated)	x	12.4	x	x	x	x
Cc1ccc(N2CCN(CCc3nc4cc(NS(C)(=O)=O)ccc4n3C)CC2)cc1	-3.75*	27.4	1.7	-1.96	503*	234
CCN(CC)CCOC(=O)c1cccc(Br)c1	-4.37*	u	0.174	-0.108	472*	267
CCCCn1c(=O)n(Cc2cccc(F)c2)c(=O)c2c1ncn2Cc1ccco1	-1.49*	x	0.326	2.94	515	213
Cc1nn(C)c(C)c1S(=O)(=O)Nc1ccc2c(c1)OCO2	-5.93*	20.1	0.212	-1.02	559	203
COc1ccc2oc(=O)c(C(=O)N3CCN(C45CC6CC(CC(C6)C4)C5)CC3)cc2c1	-3.03*	x	-0.0104	-0.22	390	209
CCOc1ccc(-c2nc(=S)[nH][nH]2)cc1	-5.24*	-32.3	1.5	-0.274	638	242
CN1C=CC=C/C1=C1\SC(=S)N(C2CCCCC2)C1=O	-6.09*	3.0	-0.0364	0.281	488*	261
Cc1nc(NCc2ccco2)[nH]c(=O)c1CCC(C)C	-2.43*	39.2	0.95	0.384	619	289
CCN(CC)CCNC(=O)c1sc2nc(-c3ccccc3)cn2c1C	-0.793*	x	0.0276	x	345*	212
COC(=O)c1cc2ccsc2n1Cc1nc(-c2ccc(OC)cc2)oc1C	-5.47*	-128.3	-0.955	0.354	474*	240
COc1ccc(F)cc1S(=O)(=O)N1CC(C)CC(C)C1 (configuration not stated)	x	-19.7	x	x	x	x
COc1ccc(C(=O)CSc2nnc(Cn3cnc4ccccc43)o2)cc1	-2.19*	x	2.04	-1.51	532*	253
CC(C)OC(=O)CSc1nnc(-c2ccc(O)cc2)n1Cc1ccccc1	-3.27*	x	0.00282	0.219	648	237
